# Source: PubChem BioAssay
# Potency and affinity values are given separately. Unmarked numbers belong to inactive results. Entries that show only a call come without a potency. Active and inactive are the calls of the source. How the calls were made is not given here.
# What was measured:
# [1] = A549 cell cytotoxicity, dose response, cytotoxicity control, plate reader, cherry-pick, antagonist series (AID 743412)
# [2] = toxicity toward HepG2 liver cells – cell-based, plate reader, cherry-pick, antagonist series, cytotoxicity control, dose response (AID 743416)
# [3] = target: Melanocortin receptor 4 (Homo sapiens) (UniProt P32245); experiment: blockade of melanocortin 4 receptor signaling – cell-based, plate reader, cherry pick, counter-screen for LGR2 antagonist project, dose response (AID 743444)
SMILES,outcome [1],outcome [2],outcome [3]
O=C(Nc1ccc(N2CCN(C(=O)c3ccc(Cl)cc3)CC2)cc1)c1cc2ccccc2o1,inactive,inactive,
Cc1ccccc1C(=O)Nc1nnc(-c2ccco2)s1,inactive,inactive,
c1nc(CCO[C@H]2CCCCO2)cc2cc3c(cc12)OCO3,inactive,inactive,
Cc1cc(C(=O)COC(=O)c2ccccc2O)c(C)n1CC1CCCO1 (centres undefined),inactive,inactive,
COc1ccc(-n2sc3ccc(F)cc3c2=O)cc1,inactive,inactive,
O=C(CCCc1ccccc1)Nc1cccc(C(=O)O)c1,inactive,inactive,
COc1cc(NC(=O)c2cccc3c(-c4cnn(C)c4)coc23)cc(OC)c1OC,inactive,inactive,
Cc1ccc2nc(NC(=O)CCCC(=O)O)sc2c1,inactive,inactive,
Cc1ccc(C(=O)C2C(=O)C3CCC2C3)cc1 (centres undefined),inactive,inactive,
Cc1cc(C(=O)Nc2ccc(N3CCCCC3)cc2)no1,inactive,inactive,
COc1cc(SC)ccc1C(=O)Nc1ncc(C)s1,inactive,inactive,
COc1cc(NC(=O)c2cccs2)c(C(=O)OCC(=O)c2cc(C)n(-c3ccccc3)c2C)cc1OC,inactive,inactive,
COc1ccc(-c2nc(-c3cccs3)no2)cc1,inactive,inactive,
C=CCNc1nc(-c2cc3ccccc3o2)cs1,inactive,inactive,
CCCC(=O)N1CCCC(c2cc(C(=O)Nc3ccccc3)no2)C1 (centres undefined),inactive,inactive,
C=CCNC(=O)c1c(Cl)nc(C)c([N+](=O)[O-])c1C,inactive,inactive,
O=C(c1cc(-c2ccc(Cl)cc2Cl)on1)N1CCOCC1,inactive,inactive,
Cc1c(NC(=O)c2ccc(-c3ccccc3)cc2)cccc1C(=O)O,inactive,inactive,
Cc1nc2c(OCCC3CCCCC3)cccn2c1N(C)C(=O)CCC1CCCC1,inactive,inactive,
O=C(Nc1ccc(Cl)c(S(=O)(=O)N2CCOCC2)c1)c1ccc2c(c1)OCCO2,inactive,inactive,
Cc1ccc2nc(-c3ccc(NC(=O)COC(=O)c4ccco4)cc3)sc2c1,inactive,inactive,
FC(F)(F)c1cccc(CC2CN(Cc3ccccc3)Cc3ccccc3N2c2cc(Cl)cc(Cl)c2)c1 (centres undefined),inactive,inactive,
Cc1ccc(-c2nc(-c3ccncc3)no2)c(Cl)c1,inactive,inactive,

SMILES,outcome [1],outcome [2],outcome [3]
CSc1nc2ccc(NC(=O)c3ccccn3)cc2s1,inactive,inactive,
CC(C)(C)c1ccc(C(=O)NCCOc2ccccc2F)cc1,inactive,inactive,
COc1ccc(-c2cc(C(=O)N3CCOCC3)no2)cc1,inactive,inactive,
C[C@H](CO)N1C[C@H](C)[C@H](CN(C)C(=O)Nc2cccc3ccccc23)OCCCC[C@H](C)Oc2ccc(NC(=O)NC3CCCCC3)cc2C1=O,inactive,inactive,
O=C(O)c1ccc(-c2noc(-c3ccccc3Cl)n2)cc1,inactive,inactive,
Nc1c(C(=O)Nc2cccc(C(=O)O)c2)sc2nc3c(cc12)CCCC3,inactive,inactive,
Cc1ccc2nc(-c3ccc(NC(=O)C(C)Sc4nncs4)cc3)sc2c1 (centres undefined),inactive,inactive,
CN(C)c1ccc(C2NC(=O)c3ccccc3N2)cc1 (centres undefined),inactive,inactive,
Clc1ccc(OCc2nc(-c3ccccn3)no2)c(Br)c1,inactive,inactive,
COc1ccc(/C=C/C(=O)Nc2ccccc2C(=O)O)cc1OC,inactive,inactive,
CCOc1ccc(C(=O)Nc2cccc(C(=O)O)c2C)cc1Cl,inactive,inactive,
O=C(Nc1cccc(O)c1)c1cc(-c2ccc3c(c2)OCO3)on1,inactive,inactive,
O=C(CN1C(=O)c2ccccc2S1(=O)=O)c1ccccc1F,inactive,inactive,
O=C(CN1C(=O)c2ccccc2S1(=O)=O)c1ccc2c(c1)OCCCO2,inactive,inactive,
O=C(c1cc(-c2ccc(Cl)cc2Cl)on1)N1CCCC1,inactive,inactive,
CCCCN(CCCNC(=O)c1ccc2c(c1)NC(=O)CN2C)c1ccccc1,inactive,inactive,
O=C(CN1C(=O)c2ccccc2S1(=O)=O)c1ccc(F)c(F)c1,inactive,inactive,
Cc1c(NC(=O)c2cccc(NC(=O)COc3ccccc3C#N)c2)c(=O)n(-c2ccccc2)n1C,inactive,inactive,
Cc1ccc(C(=O)CN2C(=O)c3ccccc3S2(=O)=O)cc1,inactive,inactive,
O=C(Nc1cccnc1)c1cc(-c2ccc3c(c2)OCO3)on1,inactive,inactive,
Cc1ccc(C(=O)n2nc(-n3cccc3)c3c(C)cc(C)nc32)cc1,inactive,inactive,
O=C(CN1CCOc2ccccc21)NCc1ccc(F)cc1,inactive,inactive,
Cc1cc(C(=O)COC(=O)c2cccn2C)c(C)n1Cc1ccco1,inactive,inactive,

SMILES,outcome [1],outcome [2],outcome [3]
O=C(COc1ccc2ccccc2c1)Nc1nccs1,inactive,inactive,
Cc1csc(NC(=O)c2ccc(OCC3CCCO3)cc2)n1 (centres undefined),inactive,inactive,
CCOC(=O)c1cn2nc(N3CCCC3)ccc2n1,inactive,inactive,
Clc1ccccc1/C=C/c1nc(-c2ccccn2)no1,inactive,inactive,
CCOC(=O)c1cn2nc(N3CCCCC3)ccc2n1,inactive,inactive,
CSc1ccc(NC(=O)Nc2cc(C)ccn2)cc1,inactive,inactive,
Cc1ccc(-c2nnc(-c3ccccc3Br)o2)cc1,inactive,inactive,
C[C@@H]1CN([C@@H](C)CO)C(=O)c2cc(NS(=O)(=O)c3ccc(F)cc3)ccc2O[C@H]1CN(C)Cc1ccc(-c2ccccc2)cc1,inactive,inactive,
Cn1cccc1C(=O)OCC(=O)Nc1ccc2c(c1)OCCO2,inactive,inactive,
CCN(CC)S(=O)(=O)c1cc(C(=O)OCC(=O)Nc2ccc(-c3nc4ccc(C)cc4s3)cc2)ccc1F,inactive,inactive,
CCS(=O)(=O)N1Cc2ccccc2CC1C(=O)Nc1nc2ccccc2s1 (centres undefined),inactive,inactive,
CC(C)Oc1ccc(CNC(=O)CC(c2ccccc2)c2cc(Cl)ccc2O)cc1 (centres undefined),inactive,inactive,
Cc1c(C)c2ccc(OCC(=O)Nc3nccs3)cc2oc1=O,inactive,inactive,
COc1cc(SC)ccc1C(=O)Nc1ccc(Cl)cn1,inactive,inactive,
O=C(O)c1cccc(Nc2ccnc(Nc3cccc(C(=O)O)c3)n2)c1,inactive,inactive,
CC(C)NC(=O)Nc1ccc2c(c1)C(=O)N([C@H](C)CO)C[C@@H](C)[C@H](CN(C)S(C)(=O)=O)OCCCC[C@H](C)O2,inactive,inactive,inactive
O=C(CC1CS(=O)(=O)CC1CC(=O)Nc1ccc2c(c1)OCCO2)Nc1ccc2c(c1)OCCO2 (centres undefined),inactive,inactive,inactive
c1ccc(-n2ncc3c(N4CCCCC4)ncnc32)cc1,inactive,inactive,
C[C@H](CO)N1C[C@H](C)[C@H](CN(C)C(=O)Nc2ccc(F)cc2)OCCCC[C@H](C)Oc2ccc(NC(=O)C3CCCCC3)cc2C1=O,inactive,inactive,
C[C@H](CO)N1C[C@H](C)[C@H](CN(C)C(=O)Nc2ccc(F)cc2)OCCCC[C@H](C)Oc2ccc(NC(=O)NC3CCCCC3)cc2C1=O,inactive,inactive,inactive
CN(C)c1ccc(-c2nc3cc(N)ccc3o2)cc1,inactive,inactive,
COCCn1c(C)cc(C(=O)CSc2nnnn2C2CCCC2)c1C,inactive,inactive,
